Results on 40 molecules are retold here after PubChem BioAssay AID720555 (National Center for Advancing Translational Sciences (NCATS), 2013).

Where “and” joins values, the source holds several entries; their conditions need not be identical. Equal values may be shown once. Records with an inconclusive call do not appear. A number with no mark means an inactive call. Calls of active or inactive are those of the source. The call rests on the fitted dose curve; in most records, active means well fitted inhibition curve with a large enough effect; inconclusive means small, poorly fitted or top-dose-only effect; inactive means no such curve, though single readings can be large or run the other way.

The experiment deals with RecQ-like DNA helicase BLM (Homo sapiens) (UniProt P54132). The experiment in a line: qHTS for Inhibitors of Bloom's syndrome helicase (BLM): Helicase DNA unwinding fluorescent orthogonal confirmatory assay for SAR. To be noted: fluorescence, orthogonal confirmation; series mostly up to 55.6 µM; activity change, negative = inhibition: at the top concentration. An excerpt: Human RecQ DNA helicases participate in maintenance of genome stability and DNA repair. While other types of helicases have been explored as targets for drug development, members of the RecQ family have remained less well characterized. Mutations of the Bloom helicase gene have been associated with the rare human genetic disease called Bloom syndrome. […] Moreover, identified inhibitors can be used in cells and animal models to examine the consequences of inhibition on the survival of cancer cells where it has been shown that BLM plays an important role.
Sequence of RecQ-like DNA helicase BLM (Homo sapiens) (P54132 whole entry, looked up): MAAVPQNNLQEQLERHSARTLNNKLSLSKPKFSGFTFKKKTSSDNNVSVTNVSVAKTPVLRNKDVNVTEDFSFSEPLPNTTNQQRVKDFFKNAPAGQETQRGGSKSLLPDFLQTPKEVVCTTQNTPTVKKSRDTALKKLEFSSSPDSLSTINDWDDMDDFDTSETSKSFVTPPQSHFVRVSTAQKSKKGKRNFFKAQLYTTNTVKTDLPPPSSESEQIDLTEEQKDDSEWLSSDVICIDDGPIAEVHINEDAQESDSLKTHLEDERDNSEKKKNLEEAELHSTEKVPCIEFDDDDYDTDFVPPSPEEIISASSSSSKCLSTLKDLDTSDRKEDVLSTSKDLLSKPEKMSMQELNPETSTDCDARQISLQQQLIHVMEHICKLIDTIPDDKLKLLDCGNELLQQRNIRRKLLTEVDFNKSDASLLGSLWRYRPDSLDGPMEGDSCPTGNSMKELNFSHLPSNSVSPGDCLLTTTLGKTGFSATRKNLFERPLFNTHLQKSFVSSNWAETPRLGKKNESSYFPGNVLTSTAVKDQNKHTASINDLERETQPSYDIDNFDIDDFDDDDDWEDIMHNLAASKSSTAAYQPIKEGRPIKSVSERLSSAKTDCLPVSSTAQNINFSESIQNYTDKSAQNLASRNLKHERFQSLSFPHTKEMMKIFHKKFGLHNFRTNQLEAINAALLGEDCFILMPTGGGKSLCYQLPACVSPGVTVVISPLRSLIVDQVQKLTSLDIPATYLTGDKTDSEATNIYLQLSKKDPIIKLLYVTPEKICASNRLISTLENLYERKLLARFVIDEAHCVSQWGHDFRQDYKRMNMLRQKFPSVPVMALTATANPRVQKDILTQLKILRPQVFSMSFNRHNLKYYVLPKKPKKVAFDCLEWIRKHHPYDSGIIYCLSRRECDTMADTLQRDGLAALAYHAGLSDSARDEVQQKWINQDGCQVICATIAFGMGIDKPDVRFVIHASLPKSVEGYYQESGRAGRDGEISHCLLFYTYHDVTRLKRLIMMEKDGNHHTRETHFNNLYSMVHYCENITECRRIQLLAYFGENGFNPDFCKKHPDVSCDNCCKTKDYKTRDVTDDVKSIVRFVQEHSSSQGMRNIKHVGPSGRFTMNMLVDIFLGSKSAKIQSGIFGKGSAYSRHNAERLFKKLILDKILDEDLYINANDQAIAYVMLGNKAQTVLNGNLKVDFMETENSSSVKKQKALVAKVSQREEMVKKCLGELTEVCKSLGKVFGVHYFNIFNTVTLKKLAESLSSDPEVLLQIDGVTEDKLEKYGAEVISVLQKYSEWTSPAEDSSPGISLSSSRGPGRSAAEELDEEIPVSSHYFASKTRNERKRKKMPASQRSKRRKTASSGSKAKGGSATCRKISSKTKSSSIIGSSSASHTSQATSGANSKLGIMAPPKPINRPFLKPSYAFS
A fluorescence-based, biochemical assay in 1536 well format was developed to evaluate inhibition of BLM DNA unwinding activity. This assay was used to screen the MLPCN library. The resulting compounds were subjected to orthogonal and secondary biochemical assays to triage the initial hits, to classify compounds based on mode of action and to derive structure activity relationships (SARs) of candidate effectors. The data herein is the result of the Helicase DNA unwinding fluorescent orthogonal confirmatory assay. This fluorescent-based assay employs a purified BLM enzyme and utilizes gel electrophoresis to monitor the helicase-mediated unwinding of a fluorescently-labeled DNA substrate. For this assay decrease in the single-stranded DNA product band on the gel = inhibition of the BLM helicase activity. Inhibition is the desired outcome for this assay.
NIH Chemical Genomics Center [NCGC]
NIH Molecular Libraries Probe Centers Network [MLPCN]
Assay Submitter (PI): Opher Gileadi, Structural Genomics Consortium, University of Oxford, UK
Unwinding assay for the BLM helicase was carried out in a reaction buffer containing 50 mM Tris-HCl pH 7.5, 50mM NaCl, 2mM MgCl2, 2mM ATP, 1mM DTT, and 0.1 mg/ml BSA. Optimal substrate and enzyme concentrations as well as reaction times were determined experimentally. All reactions were performed at room temperature and terminated by the addition of loading buffer containing 20mM EDTA and 2.5% bromophenol blue. Reaction products were then separated on 15% non-denaturing polyacrylamide gels in 1x TAE, and the DNA was visualized using the Bio-Rad ChemiDocTM XRS Gel Imager. Substrate and product bands were quantified using ImageJ. The data was normalized against no-inhibitor and no-enzyme controls.
For `S=C(Nc1ccc(Cl)c(Cl)c1)Nc1nnc(-c2ccncc2)o1`, the “activity change, negative = inhibition” value is 1.29%.

Regarding `CCOc1ccc(NC(=O)Nc2ccc(-c3nc4ccccc4[nH]3)cc2)cc1`, the “activity change, negative = inhibition” value is -5.73%.

As for `O=C(Nc1ccc(-c2nc3ccccc3[nH]2)cc1)Nc1ccc2c(c1)OCCO2`, the “activity change, negative = inhibition” value is -0.67%.

In the case of `Cc1cc(NC(=O)Nc2nnc(-c3ccncc3)s2)ccc1Cl`, the Potency is 7.94 µM (active).

`O=C(Nc1ccc(Cl)c(Cl)c1)Nc1ccc(-c2ccncc2)s1`: the “activity change, negative = inhibition” value is 5.54% [at 53.6 µM].

Regarding `O=C(Nc1ccc(N2CCOCC2)c(F)c1)Nc1nnc(-c2ccncc2)s1`, the “activity change, negative = inhibition” value was -0.865% [at 53.6 µM].

With `O=C(Nc1ccc(-c2nc3ccccc3[nH]2)cc1)Nc1ccc2occc2c1`, the “activity change, negative = inhibition” value was -6.03%.

Consider `O=C(Nc1ccc(Cl)c(Cl)c1)Nc1cccc(-c2ccncc2)n1`, for which the Potency was 3.98 µM (active).

For the molecule `O=C(Nc1ccc(-n2ccnc2)c(F)c1)Nc1nnc(-c2ccncc2)s1`, the Potency is 10 µM (active).

As for `N#Cc1cc(NC(=O)Nc2nnc(-c3ccncc3)s2)ccc1-c1ccc[nH]1`, the Potency is 3.55 µM (active).

Take `N#Cc1cc(NC(=O)Nc2cccc(-c3ccncc3)n2)ccc1Cl`: the Potency was 0.631 µM (active).

Turning to `Cc1cc(NC(=O)Nc2nnc(-c3cccnc3)s2)ccc1Cl`, the Potency was 7.94 µM (active) and 3.98 µM (active).

For the molecule `N#Cc1cccc(NC(=O)Nc2nnc(-c3ccncc3)s2)c1`, the Potency is 8.91 µM (active).

As to `N#CN/C(=N\c1nnc(-c2ccncc2)s1)Nc1ccc(F)c(C(F)(F)F)c1`, the Potency was 3.16 µM (active).

For the molecule `O=C(Nc1ccc2ccccc2c1)Nc1nnc(-c2ccncc2)o1`, the “activity change, negative = inhibition” value was -6.58%.

In the case of `O=C(Nc1ccc2ccccc2c1)Nc1nnc(C2CCCCC2)s1`, the “activity change, negative = inhibition” value was 10.8%.

As to `Cc1cc(NC(=O)Nc2cccc(-c3ccncc3)n2)ccc1Cl`, the Potency was 4.47 µM (active) and 3.55 µM (active).

With `O=C(Nc1ccc(Cl)c(Cl)c1)Nc1nnc(-c2cccnc2)s1`, the Potency was 3.55 µM (active).

In the case of `O=C(Nc1ccc(Cl)nc1)Nc1nnc(-c2ccncc2)s1`, the Potency was 6.31 µM (active).

On to `O=C(Nc1cccc(C(F)(F)F)c1)Nc1nnc(-c2ccncc2)s1`, for which the Potency is 14.1 µM (active).

With `O=C(Nc1ccc2sccc2c1)Nc1nnc(-c2cccnc2)s1`, the Potency is 10 µM (active).

Take `O=C(Cc1nnc(-c2ccncc2)s1)Nc1ccc(F)c(C(F)(F)F)c1`: the “activity change, negative = inhibition” value was -13.6% [at 53.6 µM].

As to `N/C(=N\c1nnc(-c2ccncc2)s1)Nc1ccc(F)c(C(F)(F)F)c1`, the Potency is 35.5 µM (active).

For the molecule `O=C(Nc1ccc2ccccc2c1)Nc1nnc(-c2ccccc2)s1`, the “activity change, negative = inhibition” value is 4.37%.

With `N/C(=N\c1nnc(-c2ccncc2)s1)Nc1ccc(Cl)c(Cl)c1`, the Potency is 14.1 µM (active).

On to `O=c1c(Nc2ccc(Cl)c(Cl)c2)c(Nc2nnc(-c3ccncc3)s2)c1=O`, for which the Potency was 14.1 µM (active).

As for `O=C(Nc1ccc2sccc2c1)Nc1nnc(-c2ccncc2)s1`, the Potency is 10 µM (active).

With `Cc1cnccc1-c1nnc(NC(=O)Nc2ccc(F)c(C(F)(F)F)c2)s1`, the Potency is 1.26 µM (active).

`O=C(Nc1ccc(F)c(F)c1)Nc1nnc(-c2ccncc2)s1`: the Potency is 8.91 µM (active).

Turning to `O=C(Nc1ccc(Cl)c(Cl)c1)N1CCN(c2ccncc2)CC1`, the “activity change, negative = inhibition” value is 6% [at 53.6 µM].

On to `O=C(Nc1ccc2ccccc2c1)Nc1nnc(-c2ccc(F)cc2)s1`, for which the “activity change, negative = inhibition” value is -1.89%.

Turning to `O=C(Nc1ccc(Cl)c(C(F)(F)F)c1)Nc1nnc(-c2cccnc2)s1`, the Potency is 3.16 µM (active).

For the molecule `N#Cc1cc(NC(=O)Nc2nnc(-c3ccncc3)s2)ccc1Cl`, the Potency was 0.398 µM (active).

On to `O=C(Nc1ccc(Cl)c([N+](=O)[O-])c1)Nc1cccc(-c2ccncc2)n1`, for which the Potency was 2.82 µM (active).

For `O=C(Nc1ccc2ccccc2c1)Nc1cccc(-c2ccncc2)n1`, the Potency is 8.91 µM (active).

In the case of `Cc1cc(NC(=O)Nc2nnc(-c3ccncc3)s2)ccc1F`, the Potency is 15.8 µM (active).

Turning to `O=C(Nc1ccc2c(c1)OCCO2)Nc1nnc(-c2ccncc2)s1`, the “activity change, negative = inhibition” value is 8.77%.

As to `N#Cc1cc(NC(=O)Nc2nnc(-c3ccncc3)s2)ccc1F`, the Potency is 1.41 µM (active).

For `O=C(Nc1ccc2ccccc2c1)Nc1nnc(-c2ccc(Cl)cc2)s1`, the “activity change, negative = inhibition” value was -10.2%.

For the molecule `O=C(Nc1ccc(Br)cc1)Nc1nnc(-c2ccncc2)s1`, the Potency is 12.6 µM (active).
